Among the test systems are HCT-15 colon; HT29 colon; SNB-75 CNS; SNB-19 CNS; U251 CNS; PC-3 prostate; SK-MEL-5 melanoma; UACC-62 melanoma; LOX IMVI melanoma; SK-MEL-28 melanoma; SK-MEL-2 melanoma; EKVX NSCLC; SN12C renal; UO-31 renal; TK-10 renal; ACHN renal; CAKI-1 renal; A498 renal; CCRF-CEM leukemia; MOLT-4 leukemia.
Holding throughout (assay): NCI-60 one-dose screen, 48 h (100 = growth as untreated, 0 = no growth, -100 = all killed)
What all share (conditions): 10 µM unless noted

Molecules are shown by their SMILES. Compounds without any hit were thinned out: in the full panel of roughly 83,000, 20% have a hit.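 Activity criterion: percent growth below 10, measured after cells in 96-well plates were exposed to a single compound concentration for 48 hours.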 Values without a mark were called inactive. Activity calls are given as the source filed them.

In the case of `CN1CCN(CCCNC(=O)c2c3c(n4ccccc24)C(=O)c2ncccc2C3=O)CC1`, the growth is 4.07% (active) with HCT-15 colon; 0.534% (active) in the test with HT29 colon; -4.64% (active) with SNB-75 CNS; -4.84% (active) with SNB-19 CNS; -15.7% (active) with U251 CNS; -1.89% (active) with PC-3 prostate. Moreover, the growth was -96% (active) with SK-MEL-5 melanoma; -23.7% (active) with UACC-62 melanoma; -31.7% (active) in the test with LOX IMVI melanoma; 61.5% in the test with SK-MEL-28 melanoma; 9.41% (active) in the test on SK-MEL-2 melanoma; 24% in the test with EKVX NSCLC. For the same compound, the growth was -48.5% (active) with SN12C renal; 32.2% with UO-31 renal; 56.7% in the test with TK-10 renal; 7.62% (active) in the test with ACHN renal; 75.4% in the test with CAKI-1 renal; 45.8% with A498 renal. For the same compound, the growth in the test with CCRF-CEM leukemia is -11.5% (active); with MOLT-4 leukemia, -35.1% (active).

With `c1ccc2c(-c3cnn4cc(-c5ccc(N6CCNCC6)cc5)cnc34)ccnc2c1`, the growth with HCT-15 colon was -55.6% (active); in the test with HT29 colon, -76.9% (active); in the test with SNB-75 CNS, -96.9% (active); with SNB-19 CNS, -57.8% (active); with U251 CNS, -79% (active); in the test with PC-3 prostate, -12% (active). Moreover, the growth in the test with SK-MEL-5 melanoma was -84.7% (active); in the test with UACC-62 melanoma it was -84.2% (active); with LOX IMVI melanoma, -85.8% (active); in the test on SK-MEL-28 melanoma, -90.7% (active); in the test on SK-MEL-2 melanoma, -59.2% (active); with EKVX NSCLC, -37.3% (active). Besides, the growth was -75.5% (active) in the test with SN12C renal; -93.4% (active) with UO-31 renal; -74.8% (active) in the test with TK-10 renal; -99.3% (active) in the test with ACHN renal; -99.6% (active) with CAKI-1 renal; -87% (active) in the test on A498 renal. In addition, the results for the growth in the test on CCRF-CEM leukemia and in the test with MOLT-4 leukemia were -48.2% (active) and -28.7% (active), respectively.

Take `O=C(O)/C=C/c1cn(-c2ccccc2)nc1-c1ccc(F)cc1`: the growth with HCT-15 colon is 101%; with HT29 colon, 107%; with SNB-75 CNS, 87.9%; in the test on SNB-19 CNS, 92.2%; with U251 CNS, 96.2%; in the test on PC-3 prostate it was 84.4%. Also, the growth in the test with SK-MEL-5 melanoma is 93.9%; in the test on UACC-62 melanoma, 88.3%; in the test with LOX IMVI melanoma, 95.2%; with SK-MEL-28 melanoma, 104%; in the test on SK-MEL-2 melanoma, 106%; in the test on EKVX NSCLC, 97.2%. Further, the growth in the test on SN12C renal was 91.1%; in the test with UO-31 renal it was 60.7%; in the test with TK-10 renal, 103%; in the test on ACHN renal it was 92%; in the test with CAKI-1 renal, 88.9%; with A498 renal it was 76.1%. In addition, the growth is 86.4% with CCRF-CEM leukemia and 109% in the test with MOLT-4 leukemia.

As for `NS(=O)(=O)Oc1cccc(-c2nc3sccn3c2-c2ccccc2)c1`, the growth in the test with HCT-15 colon is 29%; in the test with HT29 colon, 27%; with SNB-75 CNS, -9.42% (active); in the test on SNB-19 CNS it was 51.1%; with U251 CNS, 36.3%; in the test with PC-3 prostate, 72.4%. The growth is 32.3% in the test on SK-MEL-5 melanoma; 36.3% in the test with UACC-62 melanoma; 49.5% with LOX IMVI melanoma; 60.4% in the test on SK-MEL-28 melanoma; 55.6% in the test on SK-MEL-2 melanoma; 66.7% in the test on EKVX NSCLC. Moreover, the growth is 53% with SN12C renal; 68.8% in the test on UO-31 renal; 87.9% with TK-10 renal; 75.1% in the test on ACHN renal; 45.7% with CAKI-1 renal; 7.63% (active) with A498 renal. For the same compound, the growth in the test with CCRF-CEM leukemia was 40.2%; in the test with MOLT-4 leukemia, 31.1%.

Consider `CCN1CCN(C(=O)[C@]23CC[C@@H](C)[C@H](C)[C@@H]2C2=CC[C@@H]4[C@@]5(C)C/C(=C/c6ccncc6)C(=O)C(C)(C)[C@@H]5CC[C@@]4(C)[C@]2(C)CC3)CC1`, for which the growth with HCT-15 colon is -53.2% (active); in the test with HT29 colon, 1.6% (active); in the test with SNB-75 CNS, 19.5%; in the test with SNB-19 CNS, 47.3%; in the test on U251 CNS, 15.2%; with PC-3 prostate, 19.3%. Moreover, the growth with SK-MEL-5 melanoma was -12.3% (active); in the test with UACC-62 melanoma, 43.1%; in the test on LOX IMVI melanoma, -95.3% (active); in the test on SK-MEL-28 melanoma, -45.7% (active); in the test with SK-MEL-2 melanoma it was 33.5%; in the test on EKVX NSCLC, 43.7%. Further, the growth in the test with SN12C renal is 28.1%; in the test with UO-31 renal, 9.04% (active); in the test with TK-10 renal, 38.7%; with ACHN renal it was 15.2%; with CAKI-1 renal it was 43.6%; with A498 renal it was -10.5% (active). For the same compound, the values for the growth in the test with CCRF-CEM leukemia and in the test with MOLT-4 leukemia were 5.24% (active) and 0.087% (active), respectively.

Consider `Oc1c(Cl)cc(Cl)c2ccc(CN3CCNCC3)nc12`, for which the growth in the test on HCT-15 colon is 19.5%; in the test on HT29 colon, 105%; with SNB-75 CNS, 45.9%; in the test on SNB-19 CNS, 41.9%; with U251 CNS, 26.8%; with PC-3 prostate it was 40.3%. In addition, the growth was 42.8% with SK-MEL-5 melanoma; 33.3% in the test with UACC-62 melanoma; 45.3% in the test on LOX IMVI melanoma; 62.3% in the test on SK-MEL-28 melanoma; 66.8% in the test on SK-MEL-2 melanoma; 48.7% in the test with EKVX NSCLC. For the same compound, the growth in the test on SN12C renal is 42.8%; with UO-31 renal, 3.7% (active); in the test with TK-10 renal, 56.3%; in the test on ACHN renal it was 31.1%; in the test on CAKI-1 renal it was 21.8%; with A498 renal, 63.3%. Moreover, the growth in the test with CCRF-CEM leukemia is 36.1%; with MOLT-4 leukemia, 39.7%.

As for `COc1cc(C2CC(c3cccc(Nc4ccncc4)c3)=Nc3c(N)ncnc3N2)cc(OC)c1OC` (stereo not given), the growth in the test on HCT-15 colon is 88.3%; with HT29 colon it was 98.1%; in the test on SNB-75 CNS, 83.8%; in the test on SNB-19 CNS it was 93.8%; with U251 CNS it was 77.7%; with PC-3 prostate, 93.8%. Besides, the growth was 93.7% with SK-MEL-5 melanoma; 87.3% in the test on UACC-62 melanoma; 91.3% in the test with LOX IMVI melanoma; 102% in the test on SK-MEL-28 melanoma; 92.6% with SK-MEL-2 melanoma; 87.2% in the test on EKVX NSCLC. Further, the growth in the test with SN12C renal is 93.9%; in the test with UO-31 renal, 98.5%; in the test on TK-10 renal, 110%; with ACHN renal it was 95.1%; in the test on CAKI-1 renal it was 85%; with A498 renal, 87.4%. In addition, the values for the growth with CCRF-CEM leukemia and with MOLT-4 leukemia were 73.2% and 85.6%, respectively.

The values are drawn from PubChem BioAssay (NCI).
